# Most compounds without a hit are left out; they make up all but 3.4% or so of the library.
# PAX8 inh HTS = inhibitors of PAX8 transcriptional activity in RMG-I cells. RMG-I TPO-luciferase reporter, SteadyGlo, 24 h. inhibition, % at 12.6 µM. 360,000 tested, 1.2% active. AID 652154;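 active = mean replicate inhibition at least 60% with every replicate also reaching 60%; inconclusive = only one of the two criteria is met; inactive = mean below 60% and not all replicates reaching 60%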;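 note: luciferase light reporting Pax8 driven TPO promoter activity; plate controls were median of neutral control wells for no effect and mitoxantrone controls for full effect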
# SIRT5 block = inhibitors of human sirtuin-5 desuccinylase. Q9NXA8. AID 652115. Purified SirT5, succinyl-peptide AMC, trypsin-coupled fluorescence. 330,000 tested, 1.1% active. inhibition, % at 15 µM; in the data active = inhibition above about 15%; inconclusive = no clear call, values can overlap the other calls
# Target sequence (Q9NXA8 whole entry, looked up): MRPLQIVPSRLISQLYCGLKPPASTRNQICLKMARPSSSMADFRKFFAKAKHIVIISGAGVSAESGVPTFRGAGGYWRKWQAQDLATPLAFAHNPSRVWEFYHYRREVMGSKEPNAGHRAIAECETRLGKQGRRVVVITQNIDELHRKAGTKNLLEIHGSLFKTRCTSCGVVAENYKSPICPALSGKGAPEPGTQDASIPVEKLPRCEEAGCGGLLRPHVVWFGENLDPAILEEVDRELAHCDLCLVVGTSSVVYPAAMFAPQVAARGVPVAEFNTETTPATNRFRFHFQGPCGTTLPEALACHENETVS
# EWS-Fli inh = inhibitors of EWS/Fli oncoprotein transcriptional activity. A673 NR0B1-luciferase reporter, viability-normalised. inhibition, % at 12.6 µM. 350,000 tested, 0.67% active;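 active = mean inhibition of at least 50% after viability correction, with every replicate also passing that limit; inconclusive = mean reaches 50% but only one of two replicates passes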;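 note: firefly luciferase signal divided by Alamar Blue viability fluorescence both relative to DMSO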
# LGR2 antag = blocks bursicon-induced cAMP signaling via Drosophila LGR2 | 380,000 tested, 0.35% active | HEK293 LGR2, CRE-luciferase, bursicon-stimulated, 4 h | inhibition, % at 9.99 µM;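 active = drop in luminescence signal, shown as inhibition above about 50% in the replicate tests, limit read from the data, passing the limit was not always enough; inconclusive = probably only some replicates passing the limit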;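 note: agonist challenge used bursicon conditioned medium at about half maximal strength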
# PGC1a acetyl inh = lowers PGC1a acetylation signal in U2OS cells | AlphaScreen anti-acetyl-lysine; with virally co-expressed GCN5 acetyltransferase | inhibition, % at 15.6 µM | 350,000 tested, 0.17% active;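 active = every replicate shows inhibition of at least 40%; inconclusive = mean inhibition at least 40% but some replicate below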;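 note: 0% = neutral control wells and 100% = positive control wells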
# Ecoli rRNA inh = inhibits bacterial ribosomal RNA function over humanized ribosomes | E. coli WT GFP vs humanized-ribosome RFP mutants, fluorescence, 24 h; stronger effect = lower value; DMSO median 0, no signal -100 | AID 720706 | GFP signal change (wild-type ribosome), % (concentration not given with the values) | 350,000 tested, 1.6% active;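 active = significant combined selectivity score with lowered wild-type GFP, culture density cut under 30%, mutant RFP and density less affected; inactive = any of these conditions unmet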
# * hit, by the source's call; ? = inconclusive; . = no result given.
SMILES,PAX8 inh HTS,SIRT5 block,EWS-Fli inh,LGR2 antag,PGC1a acetyl inh,Ecoli rRNA inh
C[C@@H]1CN([C@H](C)CO)S(=O)(=O)c2ccc(C#CC3CCCC3)cc2O[C@@H]1CN(C)C,8,3,-4,-12,-9,2
CN(C)Cc1cn(CC[C@H]2CC[C@H](NS(=O)(=O)c3ccccc3)[C@H](CO)O2)nn1,.,33*,-4,0,0,4
O=C(Nc1ccccc1)Nc1sccc1-c1nc2ccccc2s1,2,-3,-34,-2,3,-21*
CC(=O)Nc1ccc(S(=O)(=O)/N=C2/NC(=O)/C(=C\c3ccco3)S2)cc1,-10,15*,2,2,-6,7
CN1CCN(C(=O)C[C@@H]2C=C[C@H](NC(=O)Nc3ccccc3F)[C@H](CO)O2)CC1,-7,.,-5,2,35,2
CCC(=O)c1ccccc1OCCN1C(=O)NC(C)(C)C1=O,.,-1,8,13,-2,2
CC(C)N(C(=O)[C@H]1C[C@H](CC(=O)NCc2cccc(C(F)(F)F)c2)C(=O)N2CCc3c([nH]c4cc(CCC(=O)N(C)C)ccc34)[C@]12C)C(C)C,33,24*,7,.,-15,.
COc1ccc(N(/N=C2\Sc3ccccc3C2=O)C(C)=O)cc1,-16,.,.,-71,2,.
CCCCCCCCOC(=O)C[N+](C)(C)C/C=C(/C)Cl,14,2,11,-1,3,-35*
O=[N+]([O-])c1cccnc1S(=O)(=O)c1ccccc1,110*,1,44,12,.,8
COc1ccc(NS(=O)(=O)c2cc([N+](=O)[O-])ccc2NN=Cc2ccccc2OCC(=O)O)cc1,-12,-2,3,0,1,-32*
CCCCC[C@H](O)/C=C/[C@H]1CCC(=O)[C@@H]1CCCCCCC(=O)N1CCCCC1CO (some centres undefined),70*,-4,3,23,-4,-10
C[C@@H]1CN([C@@H](C)CO)S(=O)(=O)c2ccc(C#CC3CC3)cc2O[C@@H]1CN(C)Cc1ccccc1F,.,.,15,20,-27,-6
COc1ccc(NC(=O)Nc2ccc3c(c2)C(=O)N([C@@H](C)CO)C[C@H](C)[C@@H](CN(C)S(=O)(=O)c2ccc(C)cc2)O3)cc1,-17,2,-6,18,9,-1
C[C@@H]1CCCCO[C@H](CN(C)C(=O)Nc2cccc3ccccc23)[C@@H](C)CN([C@@H](C)CO)C(=O)c2cc(NC(=O)c3ccncc3)ccc2O1,33,6,-27,19,-3,-1
O=C(NNC(=O)c1cc2ccccc2o1)c1ccncc1,-3,5,0,-2,25,-2
COc1ccc(C(=O)/C=C/C(=O)N(CC(=O)NC2CCCCC2)CC2CCCO2)c(O)c1 (centres undefined),82*,0,56*,104*,.,-7
Cn1c(SCC(=O)CC(=O)Nc2ccccc2)nnc1-c1ccc(O)cc1,.,4,0,-37,0,-18*
O=C(c1ccc(F)cc1)N1C[C@H]2[C@@H](c3ccccc31)[C@@H](CO)N2Cc1ccc2c(c1)OCO2,10,0,3,10,-5,-12
C[C@@H]1CN([C@H](C)CO)C(=O)c2cc(NC(=O)Nc3ccc4c(c3)OCO4)ccc2O[C@@H](C)CCCCO[C@H]1CN(C)S(=O)(=O)c1cccs1,-1,18*,1,4,-25,-2
N#CC(Sc1ccccn1)c1ccc(Cl)cc1Cl (centres undefined),12,.,3,-7,.,-21*
C=C/C(C)=C/CC1C(=C)CCC2C(C)(C(=O)O)CCCC12C (centres undefined),.,0,-6,.,-19,-1
COc1cc(C(=O)NCCN2CCCC2)cc(OC)c1OC,.,.,.,-13,10,.
CN(C)c1ccc(NC(=O)c2cnsn2)cc1,-8,-3,22,71*,-1,27
Cc1nc2c(=O)[nH]c(=S)[nH]c2[nH]c1=O,-10,41*,-14,15,1,16
SMILES,PAX8 inh HTS,SIRT5 block,EWS-Fli inh,LGR2 antag,PGC1a acetyl inh,Ecoli rRNA inh
CCOc1ccc(/C=N/NC(=O)c2[nH]ncc2Br)c(O)c1,-18,-4,-56,?,20,-34*
COc1ccc(NCC(O)COc2ccc(C(C)(C)C)cc2)cc1 (centres undefined),-6,-1,15,-17,-8,-30
CC(=O)c1ccccc1-c1csc2ncnc(Sc3nnnn3C)c12,86*,.,8,14,-54,-11
C[C@@H]1CCCCO[C@H](CN(C)Cc2ccc(C(F)(F)F)cc2)[C@H](C)CN([C@H](C)CO)C(=O)c2cc(NS(=O)(=O)c3ccccc3)ccc2O1,89*,-4,11,24,15,-2
C[C@@H]1CN([C@H](C)CO)C(=O)c2ccccc2-c2ccccc2CO[C@H]1CN(C)C(=O)Nc1ccccc1C(F)(F)F,-12,.,1,2,3,0
COc1ccc(NC(=O)O[C@H]2[C@H](OC(=O)Nc3ccccc3)[C@H](OC(=O)Nc3ccccc3)[C@@H](OC)O[C@@H]2CO)cc1,-16,1,-1,.,.,.
C[C@H](CO)N1C[C@H](C)[C@@H](CN(C)Cc2ccc(C(=O)O)cc2)Oc2ccc(NS(=O)(=O)c3ccc(Cl)cc3)cc2C1=O,.,24*,-5,-14,4,-1
C[C@@H]1CN([C@@H](C)CO)C(=O)c2cc(NC(=O)C3CCCCC3)ccc2O[C@@H]1CN(C)CC1CC1,.,-7,-7,0,7,2
CCC(C(=O)Nc1nc(C)c(C(=O)OC)s1)c1ccccc1 (centres undefined),32,-2,50,-10,-5,8
O=c1oc2ccccc2c(N2CCCC2)c1CN1CCCC1,.,-1,-6,-3,-11,-18*
C[C@@H]1CCCCO[C@@H](CN(C)C(=O)Nc2cccc3ccccc23)[C@H](C)CN([C@H](C)CO)C(=O)c2cc(NS(=O)(=O)c3ccc(F)cc3)ccc2O1,93*,-1,6,-5,-14,2
CN(C)S(=O)(=O)Nc1cc(Cl)cc(Cl)c1,18,3,5,-16,-3,-37*
O=C(CCl)N(CCc1ccccc1)CCc1ccccc1,-21,-1,59*,-1,.,-2
O=C(C[C@@H]1C=C[C@H](NC(=O)Nc2ccccc2)[C@@H](CO)O1)NCc1cccc(F)c1,-4,-5,4,-13,-5,2
CC(C)C[C@H]1COc2cc(NCc3ccc(Cl)c(Cl)c3)ccc2S(=O)(=O)N1,19,-3,6,-1,.,-26*
O=C(C1CCCC1)N1CC(=O)N2[C@@H](CO)[C@H](c3ccc(-c4ccccc4F)cc3)[C@@H]2C1,.,0,6,4,.,1
Cc1ccc2nc(-c3ccc(NC(=O)COC(=O)c4ccc(Br)o4)cc3)sc2c1,-51,.,.,?,.,.
CCNc1nc2c(c(=O)[nH]c(=O)n2C)n1CC(C)C,-13,0,4,-4,-4,-3
CCCNC(=O)[C@H]1[C@H](CO)[C@H]2Cn3c(ccc(-c4ccccc4)c3=O)[C@H]2N1CC1CC1,-1,-3,-1,-27,.,-5
C[C@H](CO)N1C[C@H](C)[C@@H](CN(C)Cc2ccc(C(F)(F)F)cc2)OCCCC[C@H](C)Oc2ccc(NC(=O)Cc3ccccc3)cc2C1=O,80*,.,7,12,16,-1
Cc1cccc(OCC(=O)Nc2ccncc2)c1C,-5,15*,8,15,11,-3

# Screens deposited in PubChem by Broad Institute.
